Experimental data published in PubChem BioAssay (EPA / NIEHS).
The source made the active and inactive calls. The calls were made as follows: active = hit-call score of the fitted dose curve at least 0.9, where 1 is the maximum; inactive = score below 0.9.

What was measured:
[1] = APR_HepG2_CellCycleArrest_1hr: Apredica 1-hour HepG2 Assay for Cell Cycle Arrest (AID 2282666); conditions: high-content imaging, actives raise or lower the signal
Summary of the method: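 HepG2 cells exposed for 1 h to 0.39–200 uM compound (0.5% DMSO). Fixed, Hoechst-stained nuclei imaged by ArrayScan; DNA content quantified by Cell Cycle analysis; bidirectional fit against DMSO.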

[2] = APR_HepG2_MicrotubuleCSK_1hr: Apredica 1-hour HepG2 Assay for Microtubule CSK Stabilty (AID 2282669); conditions: HepG2 microtubule cytoskeleton imaging, actives raise or lower the signal
Summary of the method: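 HepG2 cells exposed 1 h to 0.39–200 uM compound (0.5% DMSO, duplicates), then formaldehyde-fixed, permeabilized and immunostained for alpha-tubulin with Hoechst nuclei. Imaged by ArrayScan high-content analysis; bidirectional fit versus DMSO.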

[3] = APR_HepG2_NuclearSize_1hr: Apredica 1-hour HepG2 Assay for Nuclear Size (AID 2282670); conditions: high-content imaging, actives raise or lower the signal
Summary of the method: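 HepG2 cells dosed 1 hr with 0.39–200 uM compound (0.5% DMSO), formaldehyde-fixed, Hoechst 33342-stained and imaged at 20x; nuclear diameter from nuclear stain, fitted bidirectionally against DMSO.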

[4] = APR_HepG2_p53Act_1hr: Apredica 1-hour HepG2 Assay for p53 Activation (AID 2282671); conditions: high-content imaging, actives raise or lower the signal
Summary of the method: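 HepG2 cells treated 1 h with compound at 0.39–200 uM (10 concentrations, duplicate) in 0.5% DMSO. Formaldehyde-fixed, permeabilised cells immunostained for p53 with Hoechst 33342; high-content imaging, bidirectional fit versus DMSO.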

[5] = APR_HepG2_MitoticArrest_1hr: Apredica 1-hour HepG2 Assay for Mitotic Arrest (AID 2282672); conditions: high-content imaging, actives raise or lower the signal
Summary of the method: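 HepG2 cells exposed 1 hr to compounds at 0.39–200 uM (0.5% v/v DMSO final), then fixed in 3.7% formaldehyde and immunostained for phospho-histone H3 with Hoechst 33342. Mitotic arrest scored by automated fluorescence imaging, fitted bidirectionally versus DMSO.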

[6] = APR_HepG2_P-H2AX_1hr: Apredica 1-hour HepG2 Assay for H2AX Phosphorylation (AID 2282673); conditions: high-content imaging, actives raise or lower the signal
Summary of the method: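 HepG2 dosed 1 hr at 0.39-200 uM (0.5% DMSO final), duplicate. Fixed in 3.7% formaldehyde, Triton permeabilized, immunostained for phospho-histone H2A.x (1:200) with Hoechst 33342; ArrayScan 20x imaging, bidirectional fit vs DMSO.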

[7] = APR_HepG2_MitoMass_1hr: Apredica 1-hour HepG2 Assay for Mitochondrial Mass (AID 2282674); conditions: high-content imaging, actives raise or lower the signal
Summary of the method: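 HepG2 cells dosed 1 hr with 0.39-200 uM compound (0.5% DMSO), duplicate wells. Mitochondria stained with 250 nM MitoTracker Red CMXRos for 30 min before formaldehyde fixation, imaged at 20x by ArrayScan; bidirectional fit versus DMSO.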

[8] = APR_HepG2_MitoMembPot_1hr: Apredica 1-hour HepG2 Assay for Mitochondrial Membrane Potential (AID 2282675); conditions: imaging, actives raise or lower the signal
Summary of the method: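 HepG2 cells dosed 1 hour with 0.39–200 uM compound in duplicate, 0.5% DMSO final. MitoTracker Red CMXRos (250 nM, 30 min) loaded before formaldehyde fixation; fluorescence quantified by high-content imaging, bidirectional fitting versus DMSO.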

[9] = APR_HepG2_NuclearSize_24hr: Apredica 24-hour HepG2 Assay for Nuclear Size (AID 2282907); conditions: high-content imaging, actives raise or lower the signal
Summary of the method: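 Compounds in DMSO (final 0.5%) were added to human HepG2 hepatoma cells at ten concentrations up to 200 uM for 24 hr. Fixed nuclei were stained with Hoechst 33342, and nuclear diameter was quantified from automated images.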

[10] = APR_HepG2_CellLoss_24hr: Apredica 24-hour HepG2 Assay for Cell Loss (AID 2282908); conditions: high-content imaging;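 as to AC50: fit in both directions so a hit may be cell loss or gain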
Summary of the method: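 Cell number is quantified by fluorescence imaging of Hoechst 33342-stained nuclei following dosing at 0.39–200 uM in 0.5% DMSO. Curves are fitted in both directions from the DMSO baseline.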

[11] = APR_HepG2_MitoticArrest_24hr: Apredica 24-hour HepG2 Assay for Mitotic Arrest (AID 2282910); conditions: high-content imaging, actives raise or lower the signal
Summary of the method: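 Compounds are dosed onto HepG2 cells across ten concentrations up to 200 uM for 24 hr. Cells are then fixed in 3.7% formaldehyde, permeabilised, and labelled for phospho-histone H3 and nuclei; images are scored by cell cycle analysis and fitted bidirectionally relative to DMSO.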

[12] = APR_HepG2_MitoMembPot_24hr: Apredica 24-hour HepG2 Assay for Mitochondrial Membrane Potential (AID 2282911); conditions: imaging, actives raise or lower the signal
Summary of the method: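 HepG2, 24 hr dosing, 10 concentrations 0.39–200 uM, 0.5% DMSO final. Live-cell MitoTracker Red CMXRos 250 nM 30 min, then 3.7% formaldehyde fix. HCS fluorescence imaging, 20x; bidirectional fit vs DMSO baseline.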

[13] = APR_HepG2_MitoMass_24hr: Apredica 24-hour HepG2 Assay for Mitochondrial Mass (AID 2282912); conditions: high-content imaging, actives raise or lower the signal
Summary of the method: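 The liver line HepG2 was dosed in duplicate across a 0.39–200 uM series, with final DMSO held at 0.5% v/v, and harvested at 24 hr. High-content imaging measured mitochondrial dye staining.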

[14] = APR_HepG2_p53Act_24hr: Apredica 24-hour HepG2 Assay for p53 Activation (AID 2282913); conditions: high-content imaging, actives raise or lower the signal;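 also: p53 protein immunofluorescence averaged per cell in HepG2 with Hoechst nuclei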
Summary of the method: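 Read-out: Cy5 immunofluorescence for p53 in fixed, permeabilized HepG2, imaged by HCS with Hoechst-defined nuclei. Dosing was 24 hr at 0.39–200 uM in 0.5% DMSO. Curves were fitted bidirectionally relative to DMSO.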

[15] = APR_HepG2_CellCycleArrest_72hr: Apredica 72-hour HepG2 Assay for Cell Cycle Arrest (AID 2282914); conditions: high-content imaging, actives raise or lower the signal
Summary of the method: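 HepG2, 72 hr exposure, 10-point 0.39–200 uM, duplicate, 0.5% DMSO final. Fix 3.7% formaldehyde 30 min RT, Triton X-100 0.5%, Hoechst 33342 2 ug/mL. ArrayScan 20x, six fields/well; DNA content per nucleus; bidirectional fit vs DMSO.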

[16] = APR_HepG2_CellLoss_72hr: Apredica 72-hour HepG2 Assay for Cell Loss (AID 2282915); conditions: high-content imaging
Summary of the method: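 Cell number comes from Hoechst 33342-labelled nuclei, imaged at 20x after 3.7% formaldehyde fixation. Dosing was 0.39–200 uM, ten concentrations in duplicate, 0.5% DMSO final, for 72 h. Bidirectional fit relative to DMSO baseline.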

[17] = APR_HepG2_CellCycleArrest_24hr: Apredica 24-hour HepG2 Assay for Cell Cycle Arrest (AID 2282905); conditions: imaging, actives raise or lower the signal;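 also: cell cycle arrest scored as ratio of 2N to 4N nuclear DNA content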
Summary of the method: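 Cell cycle arrest is scored from nuclear DNA content measured by high-content imaging of Hoechst 33342-stained HepG2 cells following 24-hour treatment at ten concentrations up to 200 uM, with DMSO as baseline.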

[18] = APR_HepG2_MicrotubuleCSK_24hr: Apredica 24-hour HepG2 Assay for Microtubule CSK Stabilty (AID 2282909); conditions: HepG2 microtubule cytoskeleton imaging, actives raise or lower the signal
Summary of the method: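 Steps: dose HepG2 for 24 h (0.39–200 uM, 0.5% DMSO); fix 30 min in 3.7% formaldehyde at room temperature; permeabilize; stain alpha-tubulin 60 min; image microtubule cytoskeleton at 20x. Signal change fitted in both directions relative to DMSO.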

[19] = APR_HepG2_StressKinase_1hr: Apredica 1-hour HepG2 Assay for Stress Kinase (AID 2282906); conditions: HepG2 stress kinase (phospho-c-Jun) imaging, actives raise or lower the signal
Summary of the method: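 HepG2 cells dosed 0.39-200 uM (0.5% DMSO) for 1 h, then formaldehyde-fixed. Stress kinase read by phospho-c-Jun immunofluorescence using high-content imaging; bidirectional fit vs DMSO.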

Measured: AC50

COP(=O)(OC)SCn1c(=O)oc2cc(Cl)cnc21
inactive: [1] | [2] | [3] | [4] | [5] | [6] | [7] | [8] | [9] | [11] | [12] | [13] | [14]
active: [10] 32.9 µM | [15] 47.4 µM | [16] 37.8 µM

CC(C)=CC1C(C(=O)OCN2C(=O)C3=C(CCCC3)C2=O)C1(C)C (stereo unspecified)
active: [10] 109 µM | [18] 105 µM | [16] 100 µM
inactive: [1] | [2] | [3] | [4] | [5] | [6] | [7] | [8] | [17] | [9] | [11] | [12] | [14] | [15]

COP(=O)(OC)C(O)C(Cl)(Cl)Cl (stereo unspecified)
active: [10] 76.8 µM | [18] 97.7 µM | [11] 103 µM | [15] 184 µM | [16] 100 µM
inactive: [1] | [2] | [3] | [4] | [5] | [6] | [7] | [8] | [9] | [12] | [14]

CC(C)[C@H](C(=O)O[C@H](C#N)c1cccc(Oc2ccccc2)c1)c1ccc(Cl)cc1
inactive: [1] | [2] | [3] | [4] | [5] | [6] | [7] | [8] | [17] | [19] | [9] | [10] | [11] | [12] | [14] | [15] | [16]

FC(F)C(F)(F)OCC(Cn1cncn1)c1ccc(Cl)cc1Cl (stereo unspecified)
active: [10] 48.7 µM | [18] 103 µM | [15] 75.8 µM | [16] 99.9 µM
inactive: [1] | [2] | [3] | [4] | [5] | [6] | [7] | [8] | [9] | [11] | [12] | [14]

CON=C(C(=O)OC)c1ccccc1CON=C(C)c1cccc(C(F)(F)F)c1
inactive: [1] | [2] | [3] | [4] | [5] | [6] | [7] | [8] | [17] | [9] | [10] | [18] | [11] | [14] | [15]
active: [12] 1.07 µM | [16] 3.36 µM

CC(C1CC1)C(O)(Cn1cncn1)c1ccc(Cl)cc1 (stereo unspecified)
inactive: [1] | [2] | [3] | [4] | [5] | [6] | [7] | [8] | [9] | [10] | [11] | [12] | [14] | [15] | [16]

CNC(=O)ON=C(SC)C(=O)N(C)C
inactive: [1] | [2] | [3] | [4] | [5] | [6] | [7] | [8] | [19] | [9] | [10] | [11] | [12] | [14] | [15]
active: [16] 100 µM

CCOP(=S)(OCC)Oc1ccc2c(C)c(Cl)c(=O)oc2c1
active: [11] 114 µM | [16] 49.1 µM
inactive: [1] | [2] | [3] | [4] | [5] | [6] | [7] | [8] | [17] | [9] | [10] | [12] | [13] | [14] | [15]

C#CCC1=C(C)C(OC(=O)C2C(C=C(C)C)C2(C)C)CC1=O (stereo unspecified)
inactive: [1] | [2] | [3] | [4] | [5] | [6] | [7] | [8] | [9] | [18] | [11] | [12] | [14] | [16]
active: [10] 89.4 µM | [15] 104 µM

CNC(=O)ON=C(C)SC
inactive: [1] | [2] | [3] | [4] | [5] | [6] | [7] | [8] | [17] | [19] | [9] | [10] | [11] | [12] | [14] | [15] | [16]

Cc1cc(C2CC2)nc(Nc2ccccc2)n1
active: [8] 29.2 µM | [10] 60.5 µM | [18] 98.6 µM | [16] 75.7 µM
inactive: [1] | [2] | [3] | [4] | [5] | [6] | [7] | [9] | [11] | [12] | [13] | [14] | [15]

CCOP(=S)(OCC)Oc1ccc([N+](=O)[O-])cc1
inactive: [1] | [2] | [3] | [4] | [5] | [6] | [7] | [8] | [17] | [19] | [9] | [10] | [11] | [12] | [14] | [15] | [16]

CCCOCC(=Nc1ccc(Cl)cc1C(F)(F)F)n1ccnc1
active: [16] 100 µM
inactive: [1] | [2] | [3] | [4] | [5] | [6] | [7] | [8] | [9] | [10] | [11] | [12] | [14] | [15]

CCC(CC)Nc1c([N+](=O)[O-])cc(C)c(C)c1[N+](=O)[O-]
active: [12] 84.3 µM | [16] 108 µM
inactive: [1] | [2] | [3] | [4] | [5] | [6] | [7] | [8] | [19] | [9] | [10] | [11] | [13] | [14] | [15]

CCOC(=O)CC(SP(=O)(OC)OC)C(=O)OCC (stereo unspecified)
inactive: [1] | [2] | [3] | [4] | [5] | [6] | [7] | [8] | [9] | [10] | [11] | [12] | [14] | [15] | [16]
